From PubChem BioAssay
LGR2 antag – inhibitors of bursicon-induced LGR2 CRE-luciferase signal, primary screen, cell-based, HEK293, CRE-luciferase reporter, bursicon stimulation; inhibition, % at 9.99 µM; AID 720647, 2013; 0.35% of 380,000 active; bursicon-stimulated, 4 h; Drosophila bursicon receptor LGR2 (rickets);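 active means drop in luminescence signal, shown as inhibition above about 50% in the replicate tests, limit read from the data, passing the limit was not always enough; inconclusive means probably only some replicates passing the limit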;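 further: agonist challenge used bursicon conditioned medium at about half maximal strength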
TWEAK-Fn14 inh – inhibitors of TWEAK-Fn14 signaling, primary screen, luciferase reporter cells, uHTS. TWEAK-stimulated Fn14 reporter cells, luciferase luminescence, 8 h. inhibition, % at 10 µM. 2% of 360,000 active. AID 1159606, 2016; in the data active means inhibition above about 50%
HSP90 inh – HSP90 inhibitors, primary screen, cell lysate, luminescence; inhibition, % at 5.6 µM; 0.91% of 290,000 active; Rabbit reticulocyte lysate, luciferase refolding luminescence, 3 h; AID 1789, 2009; Heat shock protein HSP 90 (rabbit reticulocyte lysate; luciferase refolding);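 active means inhibition above the screen-wide mean plus 3 SD, computed separately per campaign, cut at about 16% in these data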;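 further: 0% = DMSO wells and 100% = 60 µM geldanamycin wells; inhibitors lower the luminescence because luciferase stays unfolded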
TROY NFkB inh – inhibitors of TROY-driven NF-kB signaling, primary screen, Q293 LMP1-TROYcd cells, NF-kB luciferase, uHTS; Q293 LMP1-TROYcd NF-kB luciferase reporter, 4 h; inhibition, % at 10 µM; 0.98% of 360,000 active; AID 1347056, 2019;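 active means compounds whose plate-normalised and pattern-corrected inhibition of the luciferase reporter signal at the single screening dose is 50% or more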
* hit, by the source's call; ? = inconclusive; nt = not tested or not shown. In the library only some 2.2% were active in any assay of this set; here they are far more common.

SMILES	LGR2 antag	TWEAK-Fn14 inh	HSP90 inh	TROY NFkB inh
Cc1csc(NC(=O)c2cccnc2)n1	-5	83*	-4	-19
COc1ccc(-c2cn3c(C)c(C(=O)NC(C)C)sc3n2)cc1	nt	-4	1	-48
Cc1cc(C(=O)COC(=O)c2cccnc2Cl)c(C)n1C	?	76*	nt	4
CC(C)(C)c1ccc(C(=O)CC(=O)c2cc(Cl)ccc2O)cc1	nt	-6	-1	-37
Cc1ccc(-c2ccc3c(c2)O[C@H](CN(C)Cc2cccnc2)[C@@H](C)CN([C@@H](C)CO)S3(=O)=O)cc1	-7	nt	nt	nt
C(=NN1CCCCCC1)c1cccc2ccccc12	nt	14	nt	21
OCc1cccc[n+]1Cc1ccccc1	nt	-1	nt	60*
COc1ccc(C(=O)N2CCCc3ccccc32)cc1Br	nt	-9	1	19
C=C1CC2(CC(c3ccccc3)OC(c3ccccc3)C2)OC1=O (stereo not drawn)	-9	87*	nt	23
CCOC(=O)CSc1nc2sc3c(c2c(=O)n1-c1ccccc1)CCN(C(C)C)C3	10	84*	3	11
COCCn1c(C)cc(C(=O)CSc2n[nH]c(N)n2)c1C	nt	-5	-3	2
Cn1c(-c2ncc(F)cc2F)cc2onc(-c3c(F)cccc3Cl)c2c1=O	-110	-17	nt	-27
CCOc1ccc(S(=O)(=O)Nc2ccc(C(=O)N(CC)CC(=O)NCc3cccs3)cc2)cc1	-5	74*	nt	1
Cc1cc2c(=O)oc(-c3ccc(F)cc3)nc2s1	35	53*	0	-16
COc1ccc2c3c(n(C)c2c1)[C@H](CO)N(Cc1ccccc1OC)CC31CN(CC2CCOCC2)C1	-28	nt	nt	nt
CCN(CC)CCN1C(=O)c2ccccc2NC1c1ccc(N(C)C)cc1 (stereo not drawn)	nt	68*	5	21
Cc1nnc(NC(=O)c2sc3nc(-c4cccs4)cc(C(F)(F)F)c3c2N)s1	-2	74*	2	60*
COc1ccc(-c2n(CC(=O)OC3CC(C)CCC3C(C)C)c3ccccc3[n+]2C)cc1 (stereo not drawn)	14	80*	0	48
CC1=Nc2ccccc2/C1=C\c1sc(Nc2ccc(C)cc2)nc1O	-13	55*	-6	26
C[C@@H]1CCCCO[C@@H](CN(C)C(=O)Nc2ccccc2)[C@@H](C)CN([C@@H](C)CO)C(=O)c2cc(NC(=O)Nc3cccc4ccccc34)ccc2O1	7	nt	nt	nt
O=[N+]([O-])c1ccc(N2CCN(Cc3ccccc3)CC2)c2c1no[n+]2[O-]	102*	39	nt	-15
CC(=O)Nc1ccc(NC2=CC(=O)c3ccccc3C2=O)cc1	-35	1	10	-10
O=C(C[C@@H]1C[C@H]2c3cc(NS(=O)(=O)c4ccccc4)ccc3O[C@H]2[C@H](CO)O1)N1CCCCC1	-17	nt	nt	nt
C=C(C)COc1ccc2c(CC)cc(=O)oc2c1	-6	-22	-1	-22
CCOc1ccc2nc(SCc3ccc(CC(=O)O)cc3)c(C#N)cc2c1	12	37	9	76*
SMILES	LGR2 antag	TWEAK-Fn14 inh	HSP90 inh	TROY NFkB inh
COC1C(CO)OC(n2c3c(Cl)cccc3c3c4c(c5c6cccc(Cl)c6[nH]c5c32)C(=O)NC4=O)C(O)C1O (stereo not drawn)	60*	0	nt	18
CN(C)CC(=O)Nc1ccc2c(c1)[C@H]1C[C@@H](CC(=O)NCc3cccc(F)c3)O[C@@H](CO)[C@H]1O2	-4	nt	nt	nt
CCN(CC)C(=O)Oc1ccc2c(=O)c(-c3ccc(OC)cc3)coc2c1	-26	20	-4	22
CC(C)(C)c1ccc(C(=O)Nc2ccccc2NC(=O)c2ccco2)cc1	nt	96*	-2	nt
CCN1CCN(CCNC(=O)c2ccc(/C=C3/Sc4ccccc4N(Cc4ccccc4C)C3=O)cc2)CC1	48	-76	3	42
COC(=O)C[C@H]1CC[C@H]2[C@H](COc3ccc(NC(=O)c4cccc(OC)c4)cc3C(=O)N2C)O1	-3	nt	nt	nt
C[C@@H]1CN([C@H](C)CO)C(=O)Cc2cc(NC(=O)Cn3cnnn3)ccc2O[C@H]1CN(C)S(=O)(=O)c1ccc(F)cc1	16	nt	nt	nt
COc1cc(OC)c(OC)cc1/C=C1\CC(C)C/C(=C\c2cc(OC)c(OC)cc2OC)C1=O (stereo not drawn)	16	64*	-3	37
CC(=O)Nc1cccc(NC(=O)CSc2ncc(-c3ccc(Cl)cc3)n2Cc2ccco2)c1	nt	81*	5	61*
